These results are taken from paper PMC6212790, “How bacterial xenogeneic silencer rok distinguishes foreign from self DNA in its resident genome”.

Over roughly 33,000 sequences, “e-score” has its median near -0.037; the highest 2% begin near 0.34. The list comes from a sample in which the highest values are over-represented; it also holds similar and randomly drawn sequences.

The target of the assay is T1, GST-Rok (full length) (Bacillus subtilis subsp. subtilis str. …, UniProt O34857 1-191).
T1 sequence: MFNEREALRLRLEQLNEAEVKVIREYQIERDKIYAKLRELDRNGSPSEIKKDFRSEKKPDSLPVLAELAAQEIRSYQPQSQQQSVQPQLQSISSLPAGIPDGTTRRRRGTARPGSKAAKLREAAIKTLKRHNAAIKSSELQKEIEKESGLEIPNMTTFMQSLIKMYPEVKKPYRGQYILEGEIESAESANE
The experiment in a line: protein binding microarray; Rok is a gene silencer of Bacillus subtilis; high values mean tight binding. Conditions: protein: recombinant; tags: GST (pTH5325, pDEST15-Magic modified); dsDNA, one strand shown. The gist of the method:
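Each has a 25-mer constant primer and a 35-mer variable part from a de Bruijn sequence of order 10, covering every non-palindromic 8-mer at least 32 times (palindromic 16). Preference for each 8-mer is given as a rank-based, unitless enrichment score (E-score). Its range runs from 0.5 (most favored) to −0.5 (most disfavored).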
For the sequence GGTATTCA, the binding signal is -0.0162 E-score. Regarding GAAAACTA, the binding signal is 0.346 E-score. With GTACCTAC the figure was 0.353 E-score; with AAGTACTA, 0.389 E-score.

For CGATATAA, the binding signal came out at 0.357 E-score.

In the case of CATAATCA, the binding signal is 0.164 E-score. With ATAGACTA the figure was 0.186 E-score. The figure for ATGCAGGA is 0.0987 E-score.

On to ATTTATAC, for which the binding signal came out at 0.356 E-score. Consider GCATTCCA, for which the binding signal worked out at -0.149 E-score.

GAAAAATA: the binding signal amounted to 0.279 E-score. With AGTCGGAC the figure was -0.171 E-score. The figure for CAATTACA is 0.189 E-score; for CCCGTTTC it is -0.0198 E-score. With ATGCATGG, the binding signal is 0.0449 E-score. The figure for CAGCATTC is 0.0234 E-score.

Take AACTTCTT: the binding signal came to -0.00379 E-score. In the case of CTAAACTA, the binding signal was 0.336 E-score.

For the sequence AAAATATG, the binding signal is 0.278 E-score.

Consider TATTGCAA, for which the binding signal amounted to 0.253 E-score. The figure for CTCCCAAC is -0.0944 E-score. The figure for GAGATTGA is 0.0297 E-score. With GATAATAC the figure was 0.187 E-score; with GATATATC, 0.39 E-score. For CTAGAGAA, the binding signal stood at 0.193 E-score.

For the sequence TAAATGTA, the binding signal worked out at 0.411 E-score. Regarding ATGTAGTC, the binding signal turned out to be 0.162 E-score. With TAGTACGA, the binding signal came to 0.359 E-score.

With GTCATAAA, the binding signal was 0.154 E-score. With CCAAATGG the figure was -0.148 E-score. With AAGATTAG the figure was 0.197 E-score. On to CGTAGGCC, for which the binding signal was -0.17 E-score. On to GCTCTACA, for which the binding signal was found to be -0.114 E-score. With ACGCTTGC the figure was -0.1 E-score. The figure for AAATCCAT is 0.193 E-score; for AACGACAG it is 0.0268 E-score; for CCCGACGA it is -0.104 E-score.

As to ATATATAG, the binding signal is 0.416 E-score.

For CTAGCTTA, the binding signal was 0.26 E-score. The figure for AACCTCAT is -0.155 E-score; for ATATACAC it is 0.339 E-score; for ATAGTAGC it is 0.315 E-score. The figure for ACTGTACT is 0.209 E-score; for TGCTGCAA it is -0.149 E-score; for CTCTATCA it is -0.0321 E-score.

In the case of ACTTATAT, the binding signal worked out at 0.332 E-score. The figure for CTACAACA is 0.343 E-score; for CCTCTTGA it is -0.196 E-score; for AAAAAGCT it is -0.0996 E-score. With CTGAACTA the figure was 0.203 E-score; with CACTACCA, 0.221 E-score. With ACTATACA the figure was 0.322 E-score; with GCATGGAA, -0.193 E-score; with AACCATGC, -0.0502 E-score. With CACATCGC, the binding signal was -0.127 E-score. On to TCTCGACA, for which the binding signal is -0.0144 E-score. In the case of ATACATGA, the binding signal came out at 0.294 E-score. With ATTCCTAC the figure was 0.201 E-score; with AGCTAGTC, 0.078 E-score. The figure for GCAGTTTA is 0.0849 E-score; for CGTGCCTA it is -0.0621 E-score; for GAAATGTC it is 0.126 E-score. With ATACTCTC the figure was -0.0829 E-score; with TATATAAA, 0.399 E-score. Consider AAGCTATA, for which the binding signal turned out to be 0.231 E-score. The figure for ATACAATC is 0.192 E-score; for GTATTAGA it is 0.22 E-score. For the sequence CTCTATAC, the binding signal was 0.033 E-score.

Consider ATAACTTA, for which the binding signal turned out to be 0.265 E-score.

Regarding ACATACTG, the binding signal is 0.141 E-score. The figure for CATCTACA is 0.177 E-score; for AGAGGACT it is -0.176 E-score. With AAATGTAC the figure was 0.343 E-score. The figure for AGGTTAAT is 0.137 E-score; for AAACTCCA it is -0.0432 E-score.

For the sequence AGAGTCGA, the binding signal was -0.0761 E-score. With GATAGAAA the figure was 0.307 E-score; with AGCTGGGG, -0.188 E-score.

On to CTTAGCAC, for which the binding signal is -0.0712 E-score. The figure for CTATGTTA is 0.285 E-score. Consider CATAGTTA, for which the binding signal was 0.244 E-score.

Regarding ACATAACG, the binding signal amounted to 0.157 E-score. The figure for CAACTACC is 0.303 E-score; for AGTATACT it is 0.338 E-score; for ATTACGTA it is 0.38 E-score. With CAAGCAGC the figure was -0.0674 E-score. With ACGGTAGG the figure was 0.137 E-score.

On to GAGTTTGA, for which the binding signal is -0.199 E-score. With CTGGCTCA the figure was 0.0475 E-score; with CAACTGTG, -0.0366 E-score; with GGAAAATA, 0.37 E-score. With ACTAGAAT the figure was 0.356 E-score; with AGATAGTG, 0.199 E-score; with ACGCAGAG, -0.119 E-score. For the sequence AATTGACT, the binding signal was 0.16 E-score.

Regarding GCGCGGTA, the binding signal was 0.073 E-score.

For GTTAGGTA, the binding signal worked out at 0.191 E-score. With ACAAACTC the figure was 0.155 E-score. The figure for CAACAGTA is 0.316 E-score; for AAGGTAGG it is 0.133 E-score; for GATAGTGA it is 0.162 E-score. With TACAAATA the figure was 0.375 E-score. Take CGGGTACA: the binding signal turned out to be 0.154 E-score. The figure for CGTAATTA is 0.328 E-score. The figure for GGTAGGTA is 0.304 E-score.

For AGATAGTA, the binding signal is 0.347 E-score.

TATAATAA: the binding signal worked out at 0.33 E-score. With ATATAATG the figure was 0.303 E-score; with AGATACTA, 0.348 E-score.

Regarding CTAATTAG, the binding signal worked out at 0.375 E-score. The figure for CTATACTC is 0.137 E-score. In the case of TAACTAGA, the binding signal came to 0.224 E-score. Consider TAATTATA, for which the binding signal stood at 0.385 E-score. For the sequence GAACAACA, the binding signal is -0.0557 E-score. Take TATAGTAA: the binding signal was 0.389 E-score.

In the case of CGTGGAGA, the binding signal was 0.119 E-score. Take CCTAAACC: the binding signal came to -0.152 E-score. AATCTACT: the binding signal came out at 0.432 E-score. The figure for GAAATGCA is -0.095 E-score; for ACCAGCCG it is 0.0494 E-score. Consider ACTTGTAT, for which the binding signal stood at 0.236 E-score. The figure for ACATCTAC is 0.272 E-score; for ATATATCC it is 0.18 E-score. With AGATTACG the figure was 0.17 E-score; with CCTAATTC, 0.0288 E-score.

As to CTATAGTC, the binding signal was 0.096 E-score. With CATACTAG the figure was 0.312 E-score; with CGAAACCA, -0.108 E-score; with ACTAGATC, 0.327 E-score.

As to AGAATTCA, the binding signal was 0.0872 E-score. The figure for ATACTAAA is 0.391 E-score. As for GCGATATA, the binding signal worked out at 0.342 E-score.

With CTGAGATA, the binding signal came out at 0.0758 E-score. For the sequence GTAGTAAC, the binding signal came out at 0.321 E-score. With AATCTATC the figure was 0.377 E-score; with TATATTAA, 0.364 E-score; with AACTAGGT, 0.361 E-score. With ATGGTATG the figure was 0.0823 E-score; with GATTTATA, 0.315 E-score; with ACCAAGGT, -0.0988 E-score. Turning to AGAAAACC, the binding signal was determined as -0.176 E-score. The figure for CATTCTAA is 0.0993 E-score; for AGCTACCT it is 0.164 E-score. With ACTAGTCC the figure was 0.108 E-score.

With GCGGATCA, the binding signal was -0.193 E-score. The figure for TCCTACCA is 0.175 E-score; for GTACTACA it is 0.314 E-score; for CACCGGTA it is 0.056 E-score. Turning to AATGTAGC, the binding signal is 0.221 E-score. With CTAGCGAC the figure was -0.128 E-score. The figure for ATTTTACA is 0.311 E-score; for CTAGTTAA it is 0.349 E-score; for GCTGTGAC it is -0.0172 E-score. With CTTAGGTC the figure was 0.00712 E-score; with GAATTTAC, 0.268 E-score. As to AATTTACA, the binding signal was 0.305 E-score.

In the case of GAAACGGC, the binding signal was -0.103 E-score. With CTTACCAC the figure was 0.00163 E-score; with CAAAGTTA, 0.0253 E-score. On to ACCATGTA, for which the binding signal came out at 0.385 E-score. For the sequence ACTACTAA, the binding signal stood at 0.386 E-score.

As to AGTTTCTA, the binding signal is 0.402 E-score. The figure for GAAAACCA is -0.118 E-score; for GCGTGAAC it is 0.00198 E-score.

Turning to AAGCCGAA, the binding signal was 0.00167 E-score. With ACTGCTAG the figure was -0.0701 E-score; with AAAATAGA, 0.325 E-score. With ACAAATAT the figure was 0.402 E-score. With GCTAGCTA the figure was 0.156 E-score; with GAGAAATA, 0.305 E-score. As to TAATTCCA, the binding signal is 0.213 E-score.

Consider AGTAGAAC, for which the binding signal came out at 0.267 E-score. With CAGCTGGA the figure was -0.0564 E-score; with GATATGGA, 0.139 E-score; with CGTCACAA, -0.0647 E-score.

Take CACTAATG: the binding signal is 0.154 E-score.

For the sequence GCATTAAC, the binding signal came out at 0.0561 E-score.
